# Laboratory results reported in PMC7862700, “An all-to-all approach to the identification of sequence-specific readers for epigenetic DNA modifications on cytosine”.
# Assays:
# Assay in all cases: DAPPL (digital affinity profiling via proximity ligation, sequencing); 10 mM Tris-HCl pH 7.5, 50 mM NaCl, 1 mM DTT, 4% glycerol, room temperature, 30 min; GST-TFs on glutathione beads, 16-mer random dsDNA library, 0.1% formaldehyde crosslink after washing; high values mean tight binding
# FEV = molecular target: T1, FEV (Homo sapiens, UniProt Q99581 1-238); details: protein: recombinant; tags: N-terminal GST; dsDNA, one strand shown
# T1 sequence: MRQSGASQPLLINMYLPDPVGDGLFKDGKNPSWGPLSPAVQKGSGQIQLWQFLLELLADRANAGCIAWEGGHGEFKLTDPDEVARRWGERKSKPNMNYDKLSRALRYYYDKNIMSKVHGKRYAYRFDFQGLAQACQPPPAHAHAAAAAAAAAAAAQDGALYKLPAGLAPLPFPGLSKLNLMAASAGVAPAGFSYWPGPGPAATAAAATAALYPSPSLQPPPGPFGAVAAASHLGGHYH
# In short: (§1)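 After expression in yeast as GST fusions, human transcription factors were bound to glutathione beads, DNA-barcoded and mixed with a tag-only sample. The pools were incubated with 200 nmole of a 16-mer random double-stranded DNA library in Tris/NaCl/DTT/glycerol buffer (30 min, room temperature), washed and crosslinked with 0.1% formaldehyde. Proximity ligation with BsaI/T4 ligase ran for 1 h at 37 °C, before PCR amplification and sequencing on an Illumina NextSeq500. Binding signal is a hexamer's read frequency for a factor divided by its frequency for the tag-only sample.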
# ETV5 = ETV5 (Homo sapiens, UniProt P41161 1-510); details: protein: recombinant; tags: N-terminal GST; dsDNA, one strand shown
# In short: as §1
# HSF1 = HSF1 (Homo sapiens, UniProt Q00613 1-529); details: protein: recombinant; tags: N-terminal GST; chain copies: 3; dsDNA, one strand shown
# In short: as §1
# SPIC = molecular target: T2, SPIC (Homo sapiens, UniProt Q8N5J4 1-248); details: protein: recombinant; tags: N-terminal GST; dsDNA, one strand shown
# T2 sequence: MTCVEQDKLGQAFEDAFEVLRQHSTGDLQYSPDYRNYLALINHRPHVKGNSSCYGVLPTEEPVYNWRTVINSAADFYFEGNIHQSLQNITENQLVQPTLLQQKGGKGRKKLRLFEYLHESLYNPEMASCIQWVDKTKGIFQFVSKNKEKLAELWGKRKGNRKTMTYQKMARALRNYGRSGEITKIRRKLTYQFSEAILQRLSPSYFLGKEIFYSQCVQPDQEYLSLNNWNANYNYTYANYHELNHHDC
# In short: as §1
# ELF4 = ELF4 (Homo sapiens, UniProt Q99607 1-663); details: protein: recombinant; tags: N-terminal GST; dsDNA, one strand shown
# In short: as §1
# ELK4 = molecular target: T3, ELK4 (Homo sapiens, UniProt P28324-2 1-405); details: protein: recombinant; tags: N-terminal GST; dsDNA, one strand shown
# T3 sequence: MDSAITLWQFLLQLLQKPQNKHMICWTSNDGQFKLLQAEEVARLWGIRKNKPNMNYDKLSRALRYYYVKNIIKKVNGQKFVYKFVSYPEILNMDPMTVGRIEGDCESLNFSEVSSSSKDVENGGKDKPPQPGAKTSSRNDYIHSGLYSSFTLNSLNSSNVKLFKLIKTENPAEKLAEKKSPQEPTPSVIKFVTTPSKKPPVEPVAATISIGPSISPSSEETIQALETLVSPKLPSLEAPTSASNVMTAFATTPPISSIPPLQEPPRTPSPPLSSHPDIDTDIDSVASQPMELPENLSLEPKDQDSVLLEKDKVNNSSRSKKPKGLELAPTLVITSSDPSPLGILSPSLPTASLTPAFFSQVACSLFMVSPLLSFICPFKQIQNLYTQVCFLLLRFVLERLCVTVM
# In short: as §1
# ETV2 = molecular target: T4, ETV2 (Homo sapiens, UniProt O00321 1-342); details: protein: recombinant; tags: N-terminal GST; dsDNA, one strand shown
# T4 sequence: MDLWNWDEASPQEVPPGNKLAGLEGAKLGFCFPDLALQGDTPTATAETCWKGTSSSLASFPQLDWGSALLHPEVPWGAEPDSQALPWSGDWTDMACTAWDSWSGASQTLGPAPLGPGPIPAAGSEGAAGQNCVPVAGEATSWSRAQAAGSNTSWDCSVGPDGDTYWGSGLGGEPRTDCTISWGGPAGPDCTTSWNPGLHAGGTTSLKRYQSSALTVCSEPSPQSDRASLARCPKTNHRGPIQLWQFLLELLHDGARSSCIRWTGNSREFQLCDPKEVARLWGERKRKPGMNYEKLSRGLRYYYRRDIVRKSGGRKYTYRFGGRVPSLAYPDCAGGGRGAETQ
# In short: as §1
# ELF3 = molecular target: T5, ELF3 (Homo sapiens, UniProt P78545 1-371); details: protein: recombinant; tags: N-terminal GST; dsDNA, one strand shown
# T5 sequence: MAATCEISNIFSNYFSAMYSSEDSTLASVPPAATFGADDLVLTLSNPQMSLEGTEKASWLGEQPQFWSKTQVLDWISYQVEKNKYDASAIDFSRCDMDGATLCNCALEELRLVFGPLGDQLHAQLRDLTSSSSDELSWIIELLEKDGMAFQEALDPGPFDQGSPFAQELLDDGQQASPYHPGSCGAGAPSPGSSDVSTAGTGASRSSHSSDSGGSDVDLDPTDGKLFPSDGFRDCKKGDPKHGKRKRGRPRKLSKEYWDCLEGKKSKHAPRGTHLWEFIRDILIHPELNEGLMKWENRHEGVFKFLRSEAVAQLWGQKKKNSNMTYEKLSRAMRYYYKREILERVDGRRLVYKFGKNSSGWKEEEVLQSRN
# In short: as §1
# CRX = CRX (Homo sapiens, UniProt O43186 1-299); details: protein: recombinant; tags: N-terminal GST; dsDNA, one strand shown
# In short: as §1
# ETV1 = ETV1 (Homo sapiens, UniProt P50549 1-477); details: protein: recombinant; tags: N-terminal GST; dsDNA, one strand shown
# In short: as §1
# ERF = molecular target: T6, ERF (Homo sapiens, UniProt P50548 1-548); details: protein: recombinant; tags: N-terminal GST; dsDNA, one strand shown
# T6 sequence: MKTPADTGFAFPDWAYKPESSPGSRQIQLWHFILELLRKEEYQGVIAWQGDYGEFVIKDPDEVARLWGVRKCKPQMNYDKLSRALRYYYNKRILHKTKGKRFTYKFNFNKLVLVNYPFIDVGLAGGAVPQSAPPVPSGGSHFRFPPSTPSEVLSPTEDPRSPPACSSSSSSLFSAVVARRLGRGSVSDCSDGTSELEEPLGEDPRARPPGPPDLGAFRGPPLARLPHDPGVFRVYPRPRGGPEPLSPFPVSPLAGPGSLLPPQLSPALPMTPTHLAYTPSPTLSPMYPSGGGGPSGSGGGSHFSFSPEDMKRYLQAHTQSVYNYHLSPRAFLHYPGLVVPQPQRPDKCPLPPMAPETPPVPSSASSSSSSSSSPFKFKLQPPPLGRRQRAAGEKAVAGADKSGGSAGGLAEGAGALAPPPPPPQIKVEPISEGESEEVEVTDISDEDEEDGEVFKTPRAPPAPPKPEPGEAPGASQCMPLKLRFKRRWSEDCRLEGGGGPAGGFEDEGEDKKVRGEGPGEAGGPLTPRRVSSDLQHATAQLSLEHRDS
# In short: as §1
# ETV3L = molecular target: T7, ETV3L (Homo sapiens, UniProt Q6ZN32 1-361); details: protein: recombinant; tags: N-terminal GST; dsDNA, one strand shown
# T7 sequence: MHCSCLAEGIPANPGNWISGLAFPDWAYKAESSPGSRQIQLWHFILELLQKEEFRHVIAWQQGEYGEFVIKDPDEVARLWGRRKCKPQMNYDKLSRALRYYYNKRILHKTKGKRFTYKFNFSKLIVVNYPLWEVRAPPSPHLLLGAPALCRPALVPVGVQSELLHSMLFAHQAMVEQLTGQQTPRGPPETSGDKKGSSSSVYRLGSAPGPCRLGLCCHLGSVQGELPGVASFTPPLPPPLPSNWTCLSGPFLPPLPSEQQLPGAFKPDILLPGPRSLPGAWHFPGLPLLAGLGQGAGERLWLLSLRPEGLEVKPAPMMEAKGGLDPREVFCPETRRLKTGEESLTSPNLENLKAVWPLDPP
# In short: as §1
# ETS2 = molecular target: T8, ETS2 (Homo sapiens, UniProt P15036 1-469); details: protein: recombinant; tags: N-terminal GST; dsDNA, one strand shown
# T8 sequence: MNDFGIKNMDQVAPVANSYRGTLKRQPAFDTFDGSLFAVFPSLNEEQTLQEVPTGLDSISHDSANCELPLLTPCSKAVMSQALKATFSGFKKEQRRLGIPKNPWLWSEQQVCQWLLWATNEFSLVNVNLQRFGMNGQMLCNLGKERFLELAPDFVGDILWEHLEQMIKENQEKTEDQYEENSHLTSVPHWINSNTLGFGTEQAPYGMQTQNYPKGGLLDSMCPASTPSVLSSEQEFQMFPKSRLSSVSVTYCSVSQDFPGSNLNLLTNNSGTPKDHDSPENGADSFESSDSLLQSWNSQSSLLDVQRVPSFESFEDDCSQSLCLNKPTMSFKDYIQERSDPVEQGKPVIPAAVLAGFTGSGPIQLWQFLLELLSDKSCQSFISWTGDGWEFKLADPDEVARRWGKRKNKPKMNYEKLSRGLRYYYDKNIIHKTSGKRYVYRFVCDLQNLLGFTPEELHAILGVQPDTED
# In short: as §1
# SPDEF = molecular target: T9, SPDEF (Homo sapiens, UniProt O95238 1-335); details: protein: recombinant; tags: N-terminal GST; dsDNA, one strand shown
# T9 sequence: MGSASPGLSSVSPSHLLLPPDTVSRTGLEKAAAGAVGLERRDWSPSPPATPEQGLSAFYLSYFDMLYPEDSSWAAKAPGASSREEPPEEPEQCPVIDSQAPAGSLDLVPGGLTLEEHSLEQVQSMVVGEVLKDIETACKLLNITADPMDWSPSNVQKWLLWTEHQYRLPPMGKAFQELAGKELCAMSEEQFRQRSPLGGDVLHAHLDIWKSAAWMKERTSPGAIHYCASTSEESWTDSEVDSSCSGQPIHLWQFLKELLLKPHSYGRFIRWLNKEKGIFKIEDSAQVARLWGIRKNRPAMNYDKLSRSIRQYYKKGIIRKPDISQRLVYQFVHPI
# In short: as §1
# ETV7 = molecular target: T10, ETV7 (Homo sapiens, UniProt Q9Y603 1-341); details: protein: recombinant; tags: N-terminal GST; dsDNA, one strand shown
# T10 sequence: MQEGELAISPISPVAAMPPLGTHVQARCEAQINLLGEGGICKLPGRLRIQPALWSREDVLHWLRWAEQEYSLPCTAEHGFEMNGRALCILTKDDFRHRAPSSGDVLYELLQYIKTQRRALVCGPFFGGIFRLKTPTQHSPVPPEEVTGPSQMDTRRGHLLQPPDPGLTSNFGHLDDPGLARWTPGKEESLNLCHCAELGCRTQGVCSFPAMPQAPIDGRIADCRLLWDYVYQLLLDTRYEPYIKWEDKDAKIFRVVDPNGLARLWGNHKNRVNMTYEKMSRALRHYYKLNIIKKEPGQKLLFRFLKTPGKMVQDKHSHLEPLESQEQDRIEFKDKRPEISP
# In short: as §1
# ELF5 = molecular target: T11, ELF5 (Homo sapiens, UniProt Q9UKW6-2 1-255); details: protein: recombinant; tags: N-terminal GST; dsDNA, one strand shown
# T11 sequence: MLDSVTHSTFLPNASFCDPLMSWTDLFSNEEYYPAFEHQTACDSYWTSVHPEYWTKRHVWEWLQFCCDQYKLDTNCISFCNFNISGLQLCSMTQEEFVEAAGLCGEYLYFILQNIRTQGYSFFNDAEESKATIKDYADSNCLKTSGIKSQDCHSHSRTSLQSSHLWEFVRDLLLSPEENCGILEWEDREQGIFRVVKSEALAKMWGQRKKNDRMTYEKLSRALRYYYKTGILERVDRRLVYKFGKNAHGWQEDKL
# In short: as §1
# ETV3 = molecular target: T12, ETV3 (Homo sapiens, UniProt P41162-2 1-143); details: protein: recombinant; tags: N-terminal GST; dsDNA, one strand shown
# T12 sequence: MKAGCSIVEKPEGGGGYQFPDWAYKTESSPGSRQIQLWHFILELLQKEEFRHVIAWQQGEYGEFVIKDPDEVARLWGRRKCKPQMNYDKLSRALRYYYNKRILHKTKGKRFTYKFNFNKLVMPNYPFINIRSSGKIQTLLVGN
# In short: as §1
# ETV6 = ETV6 (Homo sapiens, UniProt P41212 1-452); details: protein: recombinant; tags: N-terminal GST; dsDNA, one strand shown
# In short: as §1
# Sequence of ETV5 (P41161 whole entry): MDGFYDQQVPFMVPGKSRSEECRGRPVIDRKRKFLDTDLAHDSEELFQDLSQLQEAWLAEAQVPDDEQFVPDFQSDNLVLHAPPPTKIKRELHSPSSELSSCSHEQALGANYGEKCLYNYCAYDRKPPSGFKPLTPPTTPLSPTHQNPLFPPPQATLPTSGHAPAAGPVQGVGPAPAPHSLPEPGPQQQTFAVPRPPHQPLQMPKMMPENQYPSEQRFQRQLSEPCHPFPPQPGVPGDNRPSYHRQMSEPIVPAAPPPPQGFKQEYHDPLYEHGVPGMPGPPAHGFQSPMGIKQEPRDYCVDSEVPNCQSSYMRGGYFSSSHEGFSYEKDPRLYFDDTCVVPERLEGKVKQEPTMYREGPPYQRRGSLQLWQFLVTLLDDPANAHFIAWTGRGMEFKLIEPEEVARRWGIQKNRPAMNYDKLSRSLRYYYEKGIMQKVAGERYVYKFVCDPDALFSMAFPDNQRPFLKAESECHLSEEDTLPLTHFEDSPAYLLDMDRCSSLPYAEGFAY
# Sequence of CRX (O43186 whole entry): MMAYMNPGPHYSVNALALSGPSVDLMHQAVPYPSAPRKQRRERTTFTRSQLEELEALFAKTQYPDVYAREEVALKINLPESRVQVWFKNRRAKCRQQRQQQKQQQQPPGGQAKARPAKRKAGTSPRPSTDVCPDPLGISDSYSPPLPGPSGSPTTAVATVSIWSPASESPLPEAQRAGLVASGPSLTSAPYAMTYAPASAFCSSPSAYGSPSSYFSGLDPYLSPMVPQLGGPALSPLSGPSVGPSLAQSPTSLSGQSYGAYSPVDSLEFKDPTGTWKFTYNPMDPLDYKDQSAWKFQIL
# Sequence of HSF1 (Q00613 whole entry): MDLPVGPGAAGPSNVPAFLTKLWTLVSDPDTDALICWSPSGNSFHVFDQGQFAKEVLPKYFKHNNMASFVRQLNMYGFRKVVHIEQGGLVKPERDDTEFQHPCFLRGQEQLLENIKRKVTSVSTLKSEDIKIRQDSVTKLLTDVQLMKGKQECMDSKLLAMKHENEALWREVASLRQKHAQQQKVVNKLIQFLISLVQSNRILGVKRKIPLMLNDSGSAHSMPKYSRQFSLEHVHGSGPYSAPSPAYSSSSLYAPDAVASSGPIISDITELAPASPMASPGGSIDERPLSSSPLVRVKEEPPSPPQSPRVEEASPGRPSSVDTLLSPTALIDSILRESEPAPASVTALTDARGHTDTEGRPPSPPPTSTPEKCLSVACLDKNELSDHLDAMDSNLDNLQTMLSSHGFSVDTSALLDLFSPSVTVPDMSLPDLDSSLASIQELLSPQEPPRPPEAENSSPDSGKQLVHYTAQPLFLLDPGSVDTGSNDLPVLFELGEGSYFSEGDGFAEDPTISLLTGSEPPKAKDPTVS
# Sequence of ETV1 (P50549 whole entry): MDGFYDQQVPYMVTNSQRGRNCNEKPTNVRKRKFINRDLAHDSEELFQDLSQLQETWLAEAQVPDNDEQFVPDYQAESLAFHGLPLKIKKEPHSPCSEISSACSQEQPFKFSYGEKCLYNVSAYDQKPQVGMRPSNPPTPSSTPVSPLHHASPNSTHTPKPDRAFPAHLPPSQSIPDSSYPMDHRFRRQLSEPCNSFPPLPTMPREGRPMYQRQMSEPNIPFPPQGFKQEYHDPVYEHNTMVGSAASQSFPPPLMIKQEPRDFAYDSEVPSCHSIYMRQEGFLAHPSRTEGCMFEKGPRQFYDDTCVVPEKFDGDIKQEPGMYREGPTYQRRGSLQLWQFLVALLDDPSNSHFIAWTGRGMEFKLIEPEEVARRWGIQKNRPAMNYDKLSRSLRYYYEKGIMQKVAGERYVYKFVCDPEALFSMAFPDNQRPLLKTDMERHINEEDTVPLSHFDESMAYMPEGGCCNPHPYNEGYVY
# Sequence of ETV6 (P41212 whole entry): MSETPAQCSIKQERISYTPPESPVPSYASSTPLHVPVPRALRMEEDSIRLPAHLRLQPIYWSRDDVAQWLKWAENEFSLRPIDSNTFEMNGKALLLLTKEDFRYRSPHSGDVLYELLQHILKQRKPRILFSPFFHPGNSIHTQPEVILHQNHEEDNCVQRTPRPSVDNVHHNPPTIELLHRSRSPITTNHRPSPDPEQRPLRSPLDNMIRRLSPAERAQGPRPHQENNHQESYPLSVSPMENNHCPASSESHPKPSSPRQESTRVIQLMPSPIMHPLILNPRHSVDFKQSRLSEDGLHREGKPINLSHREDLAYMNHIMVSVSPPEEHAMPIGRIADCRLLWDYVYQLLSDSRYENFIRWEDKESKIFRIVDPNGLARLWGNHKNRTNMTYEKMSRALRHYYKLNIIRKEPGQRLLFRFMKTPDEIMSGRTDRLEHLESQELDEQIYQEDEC
# Sequence of ELF4 (Q99607 whole entry): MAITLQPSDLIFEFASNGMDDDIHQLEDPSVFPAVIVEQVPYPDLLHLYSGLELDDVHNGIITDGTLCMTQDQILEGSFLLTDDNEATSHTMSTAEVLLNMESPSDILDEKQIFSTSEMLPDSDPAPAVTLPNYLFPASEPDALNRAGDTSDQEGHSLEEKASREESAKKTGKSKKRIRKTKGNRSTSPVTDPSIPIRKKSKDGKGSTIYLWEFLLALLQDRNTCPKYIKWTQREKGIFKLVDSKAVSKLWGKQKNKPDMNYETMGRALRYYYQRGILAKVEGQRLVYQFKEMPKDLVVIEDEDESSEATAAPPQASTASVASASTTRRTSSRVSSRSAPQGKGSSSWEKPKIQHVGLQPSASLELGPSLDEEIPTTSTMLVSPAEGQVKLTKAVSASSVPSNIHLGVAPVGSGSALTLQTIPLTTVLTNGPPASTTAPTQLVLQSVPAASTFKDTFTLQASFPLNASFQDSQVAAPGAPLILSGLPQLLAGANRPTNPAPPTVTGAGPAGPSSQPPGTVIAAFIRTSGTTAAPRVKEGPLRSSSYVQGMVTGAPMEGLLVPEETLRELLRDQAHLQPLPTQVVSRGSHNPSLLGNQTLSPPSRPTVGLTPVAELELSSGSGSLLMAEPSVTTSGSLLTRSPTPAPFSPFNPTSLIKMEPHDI
sequence,measurement,setting,value
TACGCT,binding signal,FEV,"1.32 fold enrichment (6-mer frequency, TF over GST control)"
same,binding signal,ETV5,"1.3 fold enrichment (6-mer frequency, TF over GST control)"
same,binding signal,HSF1,"1.28 fold enrichment (6-mer frequency, TF over GST control)"
same,binding signal,SPIC,"1.21 fold enrichment (6-mer frequency, TF over GST control)"
same,binding signal,ELF4,"1.39 fold enrichment (6-mer frequency, TF over GST control)"
same,binding signal,ELK4,"1.26 fold enrichment (6-mer frequency, TF over GST control)"
same,binding signal,ETV2,"1.23 fold enrichment (6-mer frequency, TF over GST control)"
same,binding signal,ELF3,"1.29 fold enrichment (6-mer frequency, TF over GST control)"
same,binding signal,CRX,"1.48 fold enrichment (6-mer frequency, TF over GST control)"
same,binding signal,ETV1,"1.25 fold enrichment (6-mer frequency, TF over GST control)"
same,binding signal,ERF,"1.4 fold enrichment (6-mer frequency, TF over GST control)"
same,binding signal,ETV3L,"1.27 fold enrichment (6-mer frequency, TF over GST control)"
same,binding signal,ETS2,"1.22 fold enrichment (6-mer frequency, TF over GST control)"
same,binding signal,SPDEF,"1.32 fold enrichment (6-mer frequency, TF over GST control)"
same,binding signal,ETV7,"1.31 fold enrichment (6-mer frequency, TF over GST control)"
same,binding signal,ELF5,"1.24 fold enrichment (6-mer frequency, TF over GST control)"
same,binding signal,ETV3,"1.42 fold enrichment (6-mer frequency, TF over GST control)"
same,binding signal,ETV6,"1.28 fold enrichment (6-mer frequency, TF over GST control)"
